Usually Inhibition stands for the change of the read-out against control, counted positive when it falls.

Molecules are shown by their SMILES. About 30 (0.1%) of roughly 23,000 compounds showed an effect of 50% or more. For the sample, strong results were picked, then their nearest neighbours and some compounds at random. Potency and affinity values are given separately.

This assay concerns Pseudomonas aeruginosa. The settings on record: Concentration 32 ug.mL-1;; ASSAY_TEST Inhibition of Bacterial Growth; detection method Absorption (OD600); MEDIA CAMHB; plate type 384well; NBS; CORNING #3640; time 18 hr.
With `COc1ccc(-c2cc3c4nn(CC(=O)Nc5ccc(F)cc5)c(=O)n4ccn3n2)cc1`, the Inhibition was -1.39%. As to `O=C(CSc1nnc2c(=O)n(Cc3ccc(F)cc3)ccn12)NC1CCCC1`, the Inhibition is 8.47%. The value for `Cc1ccc(Oc2nccn3c(=O)n(CC(=O)Nc4ccc(Cl)cc4F)nc23)cc1` was 0.79%; that for `Cc1cccc(N(Cc2ccc(F)cc2)S(=O)(=O)c2cccn3c(C)nnc23)c1` was 11.57%; that for `COc1cccc(CSc2nnc3c(=O)n(-c4ccc(Br)cc4)ccn23)c1` was 16.71%. The same measure for `Cc1ccccc1Oc1nccn2c(=O)n(CC(=O)Nc3ccc(Cl)c(Cl)c3)nc12`: 3.97%; for `O=C(Cn1nc2c(Sc3ccccc3)nccn2c1=O)Nc1ccc(Br)cc1F`: 11.79%; for `COc1ccc(CNC(=O)CCc2nnc3c4cc(-c5ccc(Cl)cc5)nn4ccn23)cc1OC`: 9.37%. The value for `O=C(Cn1nc2c(Sc3ccccc3)nccn2c1=O)Nc1ccc2c(c1)OCCO2` was 17.83%.
